Screening data deposited in PubChem by several laboratories.
Hits are enriched below; roughly 0.84% of the tested compounds scored in any of these assays.
DTT redox prof: compounds producing H2O2 with reducing agent – biochemical, NIH compound library profiling, artefact control for MLSCN library redox annotation, primary screen; AID 878, 2007; activation, % at 10 µM; DTT-dependent redox cycling H2O2, phenol red/HRP absorbance; 100% = 100 µM peroxide control, 0% = buffer; actives 0.03% (n = 200,000);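 active = activation of at least 50% relative to the plate's high and low controls in the primary single-dose screen; inactive = activation below 50%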;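 also: compound incubated with DTT at 0.8 mM final as the reducing agent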
p97 inhibitor: inhibitors of human p97 ATPase, primary screen, biochemical. inhibition, % at 8 µM. actives 0.42% (n = 220,000). Transitional endoplasmic reticulum ATPase (Homo sapiens), P55072. recombinant p97 ATPase, Kinase-Glo ATP luminescence, 3 h; in the data active = inhibition above about 15%;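 also: 0% = DMSO vehicle and 100% = wells lacking enzyme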
TbHK1 inh: Trypanosoma brucei hexokinase 1 inhibitors, primary screen, biochemical, G6PDH-coupled NADH absorbance, MLSCN library; hexokinase 1 [Trypanosoma brucei]; recombinant TbHK1, G6PDH-coupled NADH A340; inhibition, % at 10 µM; actives 0.11% (n = 220,000); AID 1430, 2008;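 active = inhibition of 50% or more in the single-dose primary screen; inactive = inhibition below 50%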
G6PDH counter: L. mesenteroides G6PDH inhibitors, counter-screen for G6PDH-coupled screening assays, biochemical, Leuconostoc mesenteroides enzyme. glucose-6-phosphate dehydrogenase [Leuconostoc mesenteroides]. Purified L. mesenteroides G6PDH, diaphorase/resazurin coupled fluorescence, 45 min. inhibition, % at 5 µM. actives 0.12% (n = 200,000); in the data active = inhibition above about 50%
S1P3 antagonist: S1P3 receptor antagonists, primary screen, cell-based; CHO S1P3 NFAT-BLA reporter, FRET fluorescence, antagonist mode; inhibition, % at 4.98 µM; actives 0.27% (n = 170,000); Sphingosine 1-phosphate receptor 3 (Homo sapiens), Q99500;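 active = inhibition above the plate cutoff, the mean inhibition of test wells on that plate plus 3 SD, cut at about 28% in these data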;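 also: cells challenged with S1P at its EC80 of 0.8 µM; blue over green emission ratio from cleaved BLA substrate after 4 h stimulation; 0% = S1P-stimulated wells and 100% = unstimulated DMSO-only wells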
Target sequence (Q99500 whole entry, looked up): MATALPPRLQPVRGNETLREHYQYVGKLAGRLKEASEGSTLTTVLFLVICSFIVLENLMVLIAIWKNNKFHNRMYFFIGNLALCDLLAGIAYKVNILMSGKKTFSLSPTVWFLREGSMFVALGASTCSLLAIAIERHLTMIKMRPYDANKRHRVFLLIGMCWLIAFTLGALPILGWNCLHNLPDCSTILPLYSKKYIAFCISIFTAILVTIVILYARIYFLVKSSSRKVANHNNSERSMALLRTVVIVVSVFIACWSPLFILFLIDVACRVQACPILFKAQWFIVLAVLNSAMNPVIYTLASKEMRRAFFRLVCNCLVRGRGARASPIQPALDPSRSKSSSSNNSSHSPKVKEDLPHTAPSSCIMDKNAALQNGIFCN
p97 inh conf: p97 ATPase inhibitors, retest, confirmation, biochemical; shares compounds with p97 inhibitor; recombinant p97 ATPase, Kinase-Glo ATP luminescence; inhibition, % at 8 µM; actives 44% (n = 760); AID 1517, 2009;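 active = percent inhibition of p97 ATPase above a set limit, the primary screen's mean plus 3 SD, cut at about 15% in these data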;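 also: 0% = DMSO wells and 100% = wells lacking p97 protein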
Numbers without * were called inactive; x = not tested or not shown.

SMILES	DTT redox prof	p97 inhibitor	TbHK1 inh	G6PDH counter	S1P3 antagonist	p97 inh conf
O=C(C#Cc1cccc([N+](=O)[O-])c1)c1ccccc1	0	21*	11	-4	x	25*
CC1CCC(C(C)C)C(OC(=O)COC(=O)c2cc(O)ccc2N)C1 (configuration not stated)	0	0	3	24	-11	x
CCOC(=O)c1c(N)sc2c1CCC(CC)C2 (configuration not stated)	1	-1	1	6	x	x
CC(=O)C1=C(C)OC2(O)c3ccccc3C(=O)C12O (configuration not stated)	x	20*	-8	x	-13	8
Cc1c(C(=O)OCC(=O)Nc2ccc(S(N)(=O)=O)cc2)oc2c1ccc1ccccc12	0	16*	5	1	-6	8
COc1cccc(C(=O)NCc2ccc3c(c2)cc(C)n3C)c1	-9	20*	9	1	-14	8
COc1cc(OC)c(OC)cc1/C=N/Nc1nc2ccccc2[nH]1	x	6	-20	x	13	x
CC(=O)Nc1ccc2c(c1)OCO2	0	7	0	1	-4	x
Cc1[nH]c2ccccc2c1C(=O)CCl	-1	36*	-6	5	-8	37*
CCOC(=O)C1CCN(S(=O)(=O)c2cn(C)c(=O)n(C)c2=O)CC1	0	2	2	31	-20	x
Fc1ccccc1-c1nc(NCc2ccco2)c2ccccc2n1	0	22*	5	-2	-4	28*
CCOC(=O)C1=C(C)OC2(O)c3ccccc3C(=O)C12O (configuration not stated)	x	17*	7	x	-5	27*
O=C(O)c1ccc(NS(=O)(=O)c2ccc3c(c2)C(=O)c2ccccc2C3=O)cc1	-1	6	-9	43	1	x
COc1ccccc1-n1cnc2cc(NC(=O)c3ccco3)ccc21	2	0	1	-4	x	x
Cc1c(NC(=O)C2CC(c3cccc(Br)c3)=NO2)c(=O)n(-c2ccccc2)n1C (configuration not stated)	0	3	-4	-1	-14	x
CCCS(=O)(=O)c1nc(S(=O)(=O)c2ccc(C)cc2)c(NCCCN2CCOCC2)s1	0	-1	-9	-1	15	x
CCOC(=O)c1c(C)oc2c1c(C=NC1CCS(=O)(=O)C1)c(O)c1ccccc12 (configuration not stated)	2	7	-7	34	-19	x
CCOC(=O)c1c(C(=O)OCC)c(C)n(CCc2ccccc2)c1C	1	-3	-1	9	-3	x
CC(C)Sc1nc2c(c(=O)[nH]c(=O)n2C)n1C	2	2	19	14	-23	x
COc1ccccc1C(=O)N/C(=C\c1ccc(Br)cc1)C(=O)NCCC(=O)O	0	16*	-4	22	-5	2
CCOC(=O)C(C)Oc1cccc2c(=O)n(CC(=O)Nc3ccc4c(c3)OCCO4)ccc12 (configuration not stated)	1	35*	-13	2	10	8
CC/C(=C\C(=O)c1ccncc1)Nc1ccc(O)cc1	6	21*	-37	11	-43	8
N#CC1=C(S)N(c2ccc(F)cc2)C(c2cccs2)NC1=O (configuration not stated)	0	3	-9	-4	x	x
COC(=O)c1cccc(C(=O)Nc2ccc(F)cc2)n1	3	7	4	-3	x	x
Nc1c(C(=O)N/N=C/c2cccnc2)oc2nc(-c3ccco3)cc(-c3ccco3)c12	x	17*	9	x	-1	4
O=c1[nH]c(/C(Cl)=C/c2c(F)cccc2Cl)nc2cc(Cl)ccc12	0	28*	13	23	-4	35*
Fc1cccc(CCN2C(=S)NC[C@@H]2Cc2ccccc2)c1	-1	2	3	7	-6	x
CCCCn1c(NC(=O)c2ccc(Br)o2)c(S(=O)(=O)c2ccccc2)c2nc3ccccc3nc21	0	46*	-22	9	x	22*
COc1ccc(CC(=O)Nc2c3c(nn2-c2cccc(C)c2C)CS(=O)C3)cc1 (configuration not stated)	3	2	0	18	1	x
Cc1ccc(NC(=O)CN(C)C(=O)CSc2nc3ccccc3c(=O)n2Cc2ccco2)cc1	2	19*	-1	-4	x	7
